Assay results: PubChem BioAssay AID743167 (National Center for Advancing Translational Sciences (NCATS), 2013)
Several values for one entry are separate records, joined by “and”; a condition that tells them apart may be missing. Identical values can stand only once. Inconclusive results are not listed. Activity calls are given as the source filed them. Calls follow the shape of the dose curve; as a rule, active = well fitted activation curve with a large enough effect; inconclusive = small, poorly fitted or top-dose-only effect; inactive = flat fitted curve, though single readings scatter.

Test: Extended Characterization of HPGD Inhibitors: PGE2 Assay in A549 Cells
Conditions: PGE2 HTRF level, 16 h
From the text: The central role of HPGD is to inactivate prostaglandins such as prostaglandin E2 (PGE2) or prostaglandin D2 (PGD2). These prostaglandins are involved in a number of processes, including inflammation, differentiation, and cellular signaling, which makes HPGD an important target for pharmacological intervention. A number of prostaglandins of particular biological interest have been identified as substrates of HPGD. […] Over-production of PGE2 has been reported to promote tumor-associated neovascularization, cell proliferation, and tumor growth. […] In this orthogonal assay, we set out to measure if compounds were able to increase PGE2 production NIH Chemical Genomics Center [NCGC] NIH Molecular Libraries Probe Centers Network [MLPCN] MLPCN Grant: MH084681 Assay Submitter (PI): Structural Genomics Consortium
A549 cells, LNCaP cells or media were dispensed in 384-well plates (ProxiPlate-384 Plus, PerkinElmer, Shelton, CT) at 5,000 cells/9.9 uL/well using a CappAero384 multichannel pipette (Odense, Denmark). Separately on the plate, 10 uL of PGE2 calibration standards at a starting assay concentration of 5,000 pg/mL (1:2 dilution, 12-points, n = 1, prepared in media, Cisbio, Bedford, MA) were dispensed. Compounds (100 nL, final concentration range from 41.9 nM to 100 uM) were transferred using an ATS Acoustic Liquid Dispenser (EDC Biosystems, Fremont, CA). After being mixed using an automated liquid handler (CyBio, Jena, Germany), samples were incubated (37 deg C, 5% CO2, under a humidified atmosphere) for 16 hours. PGE2 labeled conjugates were added to each well, first 5 uL of PGE2-d2, followed by 5 uL of anti-PGE2-cryptate, centrifuged (1,500 rpm, 15 sec) and incubated (RT, protected from light) for 5 hours. Time-resolved fluorescence intensity (320 nm excitation, 615 and 665 nm emission) was measured using an Envision plate reader (PerkinElmer). Data was expressed as the ratio of 665 nm/615 nm emissions. Concentration (pg/mL) of samples were calculated from a 4-parameter logistic calibration curves of the PGE2 standards.

| SMILES | Potency |
| --- | --- |
| Cc1cc(-c2nnc3n2CCCCC3)c(C)n1-c1cccnc1 | 1.87 µM (active) |
| COC(=O)[C@]12CCC(C)(C)C[C@H]1[C@H]1C(=O)C=C3[C@@]4(C)C=C(C#N)C(=O)C(C)(C)[C@@H]4CC[C@@]3(C)[C@]1(C)CC2 | 16.6 µM (active) |
| Cc1cccc(-n2cnc3cc(C(=O)N4CCCC(C)C4)ccc32)c1 (centres undefined) | 9.35 µM (active) |
| Cc1cc(-c2nnc3n2CCCCC3)c(C)n1-c1ccc(C(C)(C)C)cc1 | 8.33 µM (active) and 13.2 µM (active) |
